Measured values from PubChem BioAssay (EPA / NIEHS).
Where “and” joins values, the source holds several entries; their conditions need not be identical. Equal values may be shown once. Some structures have more than one record in an assay (separate samples or runs), and their calls can disagree. Calls of active or inactive are those of the source. The calls were made as follows: active = hit-call score of the fitted dose curve at least 0.9, where 1 is the maximum; inactive = score below 0.9.

Assays:
[1] = BSK_MyoF_SRB: Viability Assessment in the BioMAP Diversity Plus: MyoF Assay (AID 2284267); conditions: primary human lung fibroblasts;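 also: total protein by SRB absorbance in parallel cultures as cytotoxicity measure; cells assessed 24 h after compound addition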
Outline: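 Human lung fibroblasts dosed with chemical and assessed 24 h later for overt cytotoxicity in parallel cultures. Total protein quantified by sulforhodamine B staining (0.1% SRB after 10% TCA fixation), read at 560 nm, analysed in positive direction versus DMSO baseline.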

[2] = read-out: Matrix Metallopeptidase 1 (MMP1), MMP1 (gene 4312); experiment: BSK_MyoF_MMP1: BioMAP Diversity Plus: MyoF Assay for Matrix Metallopeptidase 1 (MMP1) Biomarker Activity (AID 2284268); conditions: primary human lung fibroblasts
Outline: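 Human lung fibroblast primary cells; MMP1 measured by ELISA 24 h after dosing, fitted in the positive direction relative to DMSO. Parallel SRB staining (0.1%, after 10% TCA fixation, 560 nm) assesses overt cytotoxicity.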

[3] = read-out: TIMP metallopeptidase inhibitor 1 (TIMP1), TIMP1 (gene 7076); experiment: BSK_MyoF_TIMP1: BioMAP Diversity Plus: MyoF Assay for TIMP metallopeptidase inhibitor 1 (TIMP1) Biomarker Activity (AID 2284269); conditions: primary human lung fibroblasts
Outline: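 TIMP-1 levels were determined by ELISA in human lung fibroblasts treated for 24 h. DMSO served as negative control and baseline for upward curve fitting.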

[4] = read-out: Intercellular Adhesion Molecule 1 (ICAM1), ICAM1 (gene 3383); experiment: BSK_BE3C_ICAM1: BioMAP Diversity Plus: BE3C Assay for Intercellular Adhesion Molecule 1 (ICAM1) Biomarker Activity (AID 2284278); conditions: primary human bronchial epithelial cells
Outline: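 Primary human bronchial epithelial cells were exposed to compound for 24 h, after which cell-surface ICAM-1 was quantified by ELISA. Activity was fitted in the gain-of-signal direction against DMSO as negative control and baseline.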

[5] = read-out: Interferon-inducible T-cell alpha chemoattractant (ITAC), CXCL11 (gene 6373); experiment: BSK_BE3C_ITAC: BioMAP Diversity Plus: BE3C Assay for Interferon-inducible T-cell alpha chemoattractant (ITAC) Biomarker Activity (AID 2284279); conditions: primary human bronchial epithelial cells
Outline: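 The assay measures I-TAC levels by ELISA in human primary bronchial epithelial cell cultures 24 hours after chemical treatment. Values reflect signal increase over the DMSO baseline.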

[6] = read-out: Interleukin-8 (IL8), CXCL8 (gene 3576); experiment: BSK_BE3C_IL8: BioMAP Diversity Plus: BE3C Assay for Interleukin-8 (IL8) Biomarker Activity (AID 2284280); conditions: primary human bronchial epithelial cells
Outline: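 ELISA read-out of IL-8 in human lung bronchial epithelial primary cell cultures, 24 h post-dosing; endpoint analysed as signal increase relative to DMSO baseline.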

[7] = read-out: Epidermal growth factor receptor (EGFR), EGFR (gene 1956); experiment: BSK_BE3C_EGFR: BioMAP Diversity Plus: BE3C Assay for Epidermal growth factor receptor (EGFR) Biomarker Activity (AID 2284281); conditions: primary human bronchial epithelial cells
Outline: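 Primary human lung bronchial epithelial cells; compound, 24 h; EGFR measured by ELISA; positive-direction fit vs DMSO baseline.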

KRT18 (gene 3875) = experiment: BSK_BE3C_Keratin818: BioMAP Diversity Plus: BE3C Assay for Keratin 818 Biomarker Activity (AID 2284282); conditions: primary human bronchial epithelial cells
Outline: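 Human primary bronchial epithelial cells in the BE3C system were exposed to test chemical for 24 h, then Keratin 8/18 was quantified by ELISA. Activity was fitted in the positive direction against DMSO as negative control and baseline.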

[8] = read-out: Matrix Metallopeptidase 9 (MMP9), MMP9 (gene 4318); experiment: BSK_BE3C_MMP9: BioMAP Diversity Plus: BE3C Assay for Matrix Metallopeptidase 9 (MMP9) Biomarker Activity (AID 2284283); conditions: primary human bronchial epithelial cells
Outline: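 Human primary bronchial epithelial cells exposed 24 h to compound. MMP9 quantified by ELISA. SRB total-protein staining of parallel cultures assesses cytotoxicity. Positive-direction fit relative to DMSO.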

[9] = read-out: Plasminogen activator inhibitor-1 (PAI1), SERPINE1 (gene 5054); experiment: BSK_CASM3C_PAI1: BioMAP Diversity Plus: CASM3C Assay for Plasminogen activator inhibitor-1 (PAI1) Biomarker Activity (AID 2284284); conditions: primary human coronary artery smooth muscle cells;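 also: PAI-1 protein level measured by ELISA 24 h after dosing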

Measured: AC50

c1ccc2c(c1)ccc1cc3c(ccc4ccccc43)cc12
inactive: [1] | [2] | [3]

c1ccc(-c2ccccn2)nc1
inactive: [1] | [2] | [3]

O=C(c1ccc(O)cc1)c1ccc(O)cc1O
active: [8] 20 µM and 9.6 µM
not listed: [1] | [2] | [3]
inactive: all other assays above

CC(C)C(=O)C(C)C
inactive: [1] | [2] | [3]

C=CCOc1c(Br)cc(Br)cc1Br
inactive: [2]
active: [1] 27.7 µM | [3] 31.2 µM

COc1ccc2nc(N)sc2c1
inactive: [1] | [2] | [3]

CO[Si](OC)(OC)c1ccccc1
not listed: [1] | [2] | [3]
inactive: all other assays above

O=c1c2ccccc2oc2ccccc12
inactive: [1] | [2] | [3]

CCCCNc1ccc(NCCCC)c2c1C(=O)c1ccccc1C2=O
inactive: [1] | [2] | [3]

CCO[Si](CCCN=C=O)(OCC)OCC
inactive: [1] | [2] | [3]

C=C[Si](OC(C)=O)(OC(C)=O)OC(C)=O
not listed: [1] | [2] | [3]
inactive: all other assays above

CCCCC/C=C\C/C=C\CCCCCCCC(=O)OC
active: [2] 31.2 µM
inactive: [1] | [3]

CCCCCCCCCCCCCCCC[N+](C)(C)CC
active: [1] 1.39 µM | [2] 9.34 µM | [3] 2.73 µM

CCOc1nc(F)cc2nc(S(=O)(=O)Nc3c(Cl)cccc3C(=O)OC)nn12
inactive: [1] | [2] | [3]

CCO[Si](C)(OCC)OCC
not listed: [1] | [2] | [3]
inactive: all other assays above

CCCCC(CC)COCC1CO1 (centres undefined)
not listed: [1] | [2] | [3]
inactive: all other assays above

C#CC1(O)CC[C@H]2[C@@H]3CCC4=CCCC[C@@H]4[C@H]3CC[C@@]21C (some centres undefined)
inactive: [2]
active: [1] 30.1 µM | [3] 33.1 µM

C=CCOCC(O)CCl (centres undefined)
inactive: [1] | [2] | [3]

S=C(NC1CCCCC1)NC1CCCCC1
inactive: [1] | [2] | [3]

O=C(Nc1ccccc1SSc1ccccc1NC(=O)c1ccccc1)c1ccccc1
inactive: [1] | [2] | [3]

c1ccc2c(c1)ccc1ncccc12
inactive: [1] | [2] | [3]

O=Nc1ccc(O)cc1
inactive: [1] | [2] | [3]

CC(C)(c1cc(Br)c(OCCO)c(Br)c1)c1cc(Br)c(OCCO)c(Br)c1
active: [1] 5.78 µM | [2] 9.32 µM | [3] 9.33 µM

O=C1CCCN1CCO
not listed: [1] | [2] | [3]
inactive: all other assays above

C/C=C\C/C=C/CCCCCCCCOC(C)=O
inactive: [1] | [2] | [3]

Nc1ccc(N)c(Cl)c1
active: [6] 5.71 µM | [8] 15.2 µM and 7.82 µM
inactive: [4] | [5] | [6] | [7] | KRT18 (gene 3875) | [9]

N#[N+]c1ccc2c(S(=O)(=O)[O-])cccc2c1O
inactive: [1] | [2] | [3]

C=CC=CC=CCCCCC
inactive: [1] | [2] | [3]

CCOC(=O)c1ccccc1C(=C1C=C(Br)C(=O)C(Br)=C1)c1cc(Br)c(O)c(Br)c1
inactive: [7] | [9]
active: [4] 5.49 µM and 5.66 µM | [5] 3.9 µM and 3.63 µM | [6] 7.85 µM and 7.6 µM | KRT18 (gene 3875) 3.98 µM and 4.84 µM | [8] 4.52 µM and 2.5 µM

COCc1c(C(C)C)nc(C(C)C)c(/C=C/[C@@H](O)C[C@@H](O)CC(=O)O)c1-c1ccc(F)cc1
active: [2] 0.0515 µM
inactive: [3]

CC1OC1C1CCC2(C)OC2C1 (centres undefined)
inactive: [1] | [2] | [3]

CCCCC(CC)COC(=O)c1ccccc1O (centres undefined)
inactive: [1] | [3]
active: [2] 10 µM

C=CC(=O)OCC(Br)CBr (centres undefined)
inactive: [2]
active: [1] 20 µM | [3] 20 µM

CCCCCCCCc1ccc(Nc2ccc(CCCCCCCC)cc2)cc1
inactive: [1] | [2] | [3]

CN1C(=O)N(C)C(O)C1O (centres undefined)
not listed: [1] | [2] | [3]
inactive: all other assays above

O=C(Cl)c1cc(C(=O)Cl)cc(C(=O)Cl)c1
active: [1] 34.7 µM | [2] 31.9 µM | [3] 31.2 µM
